Data on 7 sequences can be found in paper PMC8384837, “Expanding the binding specificity for RNA recognition by a PUF domain”.

The first assay deals with PUM1 PUF domain R5-GFL (Homo sapiens, UniProt Q14671 828-1176, C1007G;R1008F;Q1011L). Description: yeast three-hybrid, YBZ-1, SC-Leu-His + 0.5 mM 3-AT, 4 days. Conditions: tags: N-Gal4 AD-HA kept; label: inside an RPR1-promoter hybrid RNA with tandem MS2 sites; ssRNA. The method in brief: (§1)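 A centromeric plasmid in strain YBZ-1 co-expressed Pumilio-1 PUF domain libraries, randomized at the three base-contacting residues of each repeat, with matching RNA elements; the strain carries a LexA–MS2 coat fusion and a HIS3 reporter. After four days on SC-Leu (input) or SC-Leu-His + 0.5 mM 3-AT (selection), the repeat regions were PCR-amplified and Illumina-sequenced. The interaction score is the log change in variant frequency from input to selection, using log2 and a pseudocount of 1 where absent.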
As for “GGCUAGAACUAGUGGAUCCCCCGGCGCCCGGCGGCUCGAGCCCGGGUAAGUGUAAAUAGUCUGCAUGCCGCCGGGCGCCAUGCCUGCAGGUCGACUCUAGAAAACAUG”, the binding signal is 3.65 log2 enrichment (interaction score). On the same count and under the same terms, to “GGCUAGAACUAGUGGAUCCCCCGGCGCCCGGCGGCUCGAGCCCGGGUAAGUGUUAAUAGUCUGCAUGCCGCCGGGCGCCAUGCCUGCAGGUCGACUCUAGAAAACAUG” belongs 5.05 log2 enrichment (interaction score); to “GGCUAGAACUAGUGGAUCCCCCGGCGCCCGGCGGCUCGAGCCCGGGUAAGUGUGAAUAGUCUGCAUGCCGCCGGGCGCCAUGCCUGCAGGUCGACUCUAGAAAACAUG”, 1.77 log2 enrichment (interaction score).

In another assay the target is PUM1 PUF domain R3-ARR (Homo sapiens, UniProt Q14671 828-1176, C935A;Q939R). The assay is described as above. Conditions: tags: N-Gal4 AD-HA kept; label: inside an RPR1-promoter hybrid RNA with tandem MS2 sites; ssRNA. The method, boiled down: as §1
Regarding “GGCUAGAACUAGUGGAUCCCCCGGCGCCCGGCGGCUCGAGCCCGGGUAAGUGUAAUUAGUCUGCAUGCCGCCGGGCGCCAUGCCUGCAGGUCGACUCUAGAAAACAUG”, the binding signal was 3.37 log2 enrichment (interaction score).

With “GGCUAGAACUAGUGGAUCCCCCGGCGCCCGGCGGCUCGAGCCCGGGUAAGUGUAAAUAGUCUGCAUGCCGCCGGGCGCCAUGCCUGCAGGUCGACUCUAGAAAACAUG”, the binding signal is 2.49 log2 enrichment (interaction score).

As to “GGCUAGAACUAGUGGAUCCCCCGGCGCCCGGCGGCUCGAGCCCGGGUAAGUGUAAGUAGUCUGCAUGCCGCCGGGCGCCAUGCCUGCAGGUCGACUCUAGAAAACAUG”, the binding signal was 1.41 log2 enrichment (interaction score).

A further assay has as its target PUM1 PUF domain R4-PFR (Homo sapiens, UniProt Q14671 828-1176, N971P;H972F;Q975R). The assay is described as above. Conditions: tags: N-Gal4 AD-HA kept; label: inside an RPR1-promoter hybrid RNA with tandem MS2 sites; ssRNA. The method in brief: as §1
On to “GGCUAGAACUAGUGGAUCCCCCGGCGCCCGGCGGCUCGAGCCCGGGUAAGUGUAAAUAGUCUGCAUGCCGCCGGGCGCCAUGCCUGCAGGUCGACUCUAGAAAACAUG”, for which the binding signal is 1.61 log2 enrichment (interaction score). Same read-out and setting: the same measure for “GGCUAGAACUAGUGGAUCCCCCGGCGCCCGGCGGCUCGAGCCCGGGUAAGUGUACAUAGUCUGCAUGCCGCCGGGCGCCAUGCCUGCAGGUCGACUCUAGAAAACAUG”: 6.57 log2 enrichment (interaction score); for “GGCUAGAACUAGUGGAUCCCCCGGCGCCCGGCGGCUCGAGCCCGGGUAAGUGUAUAUAGUCUGCAUGCCGCCGGGCGCCAUGCCUGCAGGUCGACUCUAGAAAACAUG”: 4.81 log2 enrichment (interaction score).
